# In the library only some 4.1% were active in any assay of this set; here they are far more common.
# Mdm2-MdmX inh – inhibitors of human Mdm2-MdmX association, primary screen, cell-based, luminescence, split luciferase, SaOS-2, uHTS; Protein Mdm4 (Homo sapiens) + E3 ubiquitin-protein ligase Mdm2 (Homo sapiens), …; SaOS-2 split-luciferase Mdm2/MdmX complementation; inhibition, % at 8 µM; 330,000 compounds, 3% hits;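 active = inhibition of at least 50% at 8 µM in the primary screen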
# Beta apoptosis – inhibitors of cytokine-induced beta cell apoptosis, primary screen, luminescence. INS-1E cytokine-induced death, ATP luminescence, 48 h; percent of positive-control rescue, neutral wells zero. protection from apoptosis, % (concentration not given with the values). 300,000 compounds, 0.8% hits. AID 435005, 2010;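 active = Every replicate reaches about 75%, or at least half do and their mean reaches it too, limit read from the data; inconclusive = At least half of replicates reach the limit but their mean does not; inactive = Under half of replicates reach the limit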;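 also: 0% = cytokine-treated negative control wells and 100% = positive control rescue; higher means more ATP so stronger rescue from cytokine killing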
# CSC inhib – cancer stem cell viability inhibitors, primary screen, luminescence; cancer stem cell-like cells viability; inhibition, % at 7.5 µM; 300,000 compounds, 1.1% hits; AID 2717, 2010; in the data active = inhibition above about 75%; inconclusive = no clear call, values can overlap the other calls; tested in HMLE shEcad cells
# A1 inh – caspase 3/7 activation in MEF A1-2A-BIM cells, primary screen, A1 inhibitor project, cell-based, luminescence, HTS. Caspase-Glo 3/7 luminescence, 3 h; percent of clofoctol response, vehicle zero. caspase activation, % (concentration not given with the values). 330,000 compounds, 0.066% hits. AID 2462, 2010;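 active = over half of replicate activation scores above 10%, or exactly half above 10 with the replicate mean above 10; inconclusive = replicate mean below 10 yet half the replicates above 10; inactive = over half of replicates below 10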
# aSyn 5UTR inh – MLPCN primary screen, SNCA 5' untranslated region. 300,000 compounds, 0.82% hits. AID 1813, 2009. alpha-synuclein 5'UTR reporter, inhibitor activity. inhibition, % (tested at 7.5 µM); in the data active = inhibition above about 60%; inconclusive = no clear call, values can overlap the other calls;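 also: H4 neuroglioblastoma cells stably carrying SNCA 5'UTR luciferase fusion; 0% = DMSO wells and 100% = positive control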
# Mdm2 MdmX conf – Mdm2-MdmX complex disruptors, retested hits, confirmation, luminescence, single concentration. 10,000 compounds, 55% hits. Mdm2-MdmX binding, luminescent assay. inhibition, % at 8 µM. shares compounds with Mdm2-MdmX inh. AID 489028, 2010; in the data active = inhibition above about 40%
# Full FLuc ctr – full-length luciferase signal inhibition, confirmation, counter-screen for Mdm2/MdmX interaction inhibitor project, cell-based, single concentration, SaOS-2; shares compounds with Mdm2-MdmX inh; 6,200 compounds, 77% hits; SaOS-2 full-length luciferase counterscreen, luminescence; inhibition, % at 8 µM;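 active = mean inhibition at 8 µM reaching about 37%, which flags the compound as non-specific, limit read from the data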;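 also: p53-null SaOS-2 cells with luciferase driven by a doxycycline-inducible promoter; compound on cells about two nights before reading with doxycycline added after day one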
# * marks the source's active call; other numbers are inactive results; i = inactive; ? = inconclusive; / = not tested or not shown.
SMILES,Mdm2-MdmX inh,Beta apoptosis,CSC inhib,A1 inh,aSyn 5UTR inh,Mdm2 MdmX conf,Full FLuc ctr
CCc1nc(SCC(=O)Nc2c(C)nn(C)c2C)c2cnn(-c3ccccc3)c2n1,/,/,/,/,-26.3,/,/
O=C(CCCCCN1C(=O)[C@@H]2Cc3ccccc3CN2C1=O)Nc1ccccc1F,12.0,-2.4,-0.7,-0.1,0.7,/,/
CC(Oc1ccc(F)cc1)C(=O)Nc1ccc2ccccc2c1 (centres undefined),53.5*,6.1,41.9,-0.5,35.0,35.0,/
CC1CN(c2sc(S(C)(=O)=O)nc2S(=O)(=O)c2ccc(Cl)cc2)CC(C)O1 (centres undefined),27.5,-7.7,0.2,2.0,9.9,/,/
C(=C\c1ccccc1)/CSc1nnc(-c2ccccn2)n1Cc1ccco1,59.1*,12.3,51.6,-0.9,2.5,49.0*,87.0*
CCN(c1ccccc1)S(=O)(=O)c1ccc(C(=O)Nc2ccncc2)cc1,33.8,-9.3,-13.9,1.1,-28.9,/,/
CCN(CC)CCOc1ccc(Br)cc1,-6.6,2.6,-3.3,-0.1,15.1,/,/
CCOc1ccc(NC(=O)CN(C)C(=O)c2ccc(C)o2)cc1OCC,-2.7,-4.1,-9.3,0.0,-2.7,/,/
C=CCc1cccc(/C=N/NC(=O)CCC(=O)Nc2ccc(F)cc2)c1O,70.7*,92.9*,21.7,0.1,40.8,63.6*,17.4
CCOC(=O)N1CCN(Cc2ccc(O)c3ncccc23)CC1,50.2*,-1.1,45.9,-0.7,17.7,-8.9,/
NC(=O)c1ccc(NC(=O)COC(=O)c2cc3ccccc3cc2O)cc1,54.5*,-2.8,-13.6,-1.0,/,-10.2,/
CC1CCN(c2ccc(-c3cccs3)nn2)CC1,55.0*,28.0,32.4,-7.3,101.5*,63.6*,40.4*
Cc1ccc(-n2c(SCC(=O)O)nc3c(sc(=S)n3-c3ccc(C)c(C)c3)c2=O)cc1,-17.5,/,/,0.0,4.7,/,/
COc1cc(NC(=O)c2ccc(Cl)cc2Cl)ccc1-c1cc2ccccc2oc1=O,57.4*,7.7,4.3,4.1,46.0,25.9,/
Oc1ccc(C[C@H]2CNCCN2CCC23CC4CC(CC(C4)C2)C3)cc1,58.5*,10.6,29.6,2.4,-22.1,16.9,/
O=c1[nH]c(-c2ccc(F)cc2)nc2c1sc(=S)n2-c1ccccc1,10.8,37.6,18.4,0.1,1.3,/,/
Cc1nc(N=C(N)N)nc2ccccc12,39.3,/,1.9,0.6,4.5,/,/
Cc1ccc(CNS(=O)(=O)c2ccc(-c3cnc(C4CC4)o3)cc2)cc1,12.7,-6.1,15.6,1.1,-14.7,/,/
Cn1cnnc1Sc1ccc(/C=C/C(=O)c2ccc(O)cc2)cc1[N+](=O)[O-],50.5*,-15.9,71.0,-0.2,-110.8,38.5,53.4*
Cn1c(=O)c(Nc2ccc(Cl)cc2)c2c3c(cccc31)C(=O)c1ccccc1-2,50.7*,-1.8,37.9,-0.5,25.1,15.0,/
NNC(=O)c1cc(-c2cccs2)nc2ccccc12,-9.8,-3.6,1.1,-0.6,-1.7,/,/
O=C(N/N=C/c1ccc(N2CCCC2)c([N+](=O)[O-])c1)c1cccnc1,11.8,-6.8,19.1,-0.8,-8.1,/,/
O=C(N/N=C/c1ccc(F)cc1)c1c(O)c2ccccc2[nH]c1=O,87.8*,-2.1,4.5,0.6,43.0,4.1,/
CC(=O)Nc1nc(C)c(-c2csc(Nc3ccc(O)cc3)n2)s1,66.2*,22.7,/,-0.9,/,68.5*,43.5*
O=Cc1[nH]c2ccccc2c1N(C(=O)CCl)c1ccc([N+](=O)[O-])cc1,97.4*,9.3,66.4,-0.8,84.2*,94.0*,25.5
CCOc1nc(Nc2ccc(OC)cc2OC)nc(OCC)n1,23.6,-3.1,-12.4,0.0,13.7,/,/
COc1cc(Nc2nc(-c3ccccc3)c3cc(C)ccc3n2)cc(OC)c1OC,56.2*,6.6,?,0.7,14.2,23.6,/
